GDH-TPI counter = GDH-TPI coupled enzyme inhibition counter-screen | GDH-TPI coupled enzyme counterscreen, NADH absorbance | inhibition, % at 4.8 µM | 360,000 tested, 1.2% active | AID 588335; in the data active means inhibition above about 30%;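 further: 0% = DMSO wells and 100% = wells lacking the enzyme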
Rv3671c protease = Rv3671c (M. tuberculosis) protease inhibition; inhibition, % at 5.96 µM; 320,000 tested, 0.048% active; in the data active means inhibition above about 38%;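 further: extracellular domain of Rv3671c used as enzyme; 0% = enzyme with DMSO and 100% = no enzyme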
UGM FP inh = inhibitors of M. tuberculosis UDP-galactopyranose mutase; purified UGM, fluorescence polarization probe displacement; inhibition, % at 10 µM; 320,000 tested, 0.06% active; AID 504406; in the data active means inhibition above about 10%, passing the limit was not always enough
Mtb bLac sens = beta-lactam sensitization of Mtb H37Rv; 330,000 tested, 0.27% active; AID 434955; M. tuberculosis H37Rv growth with meropenem, percent inhibition; inhibition, % at 25 µM; call rule not given here;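 further: growth measured after seven days incubation then overnight dye step; 0% = bacteria only wells and 100% = bacteria with antibiotic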
FBA Mtb inh = inhibitors of M. tuberculosis fructose-bisphosphate aldolase | P9WQA3 | AID 588726 | 360,000 tested, 2.3% active | inhibition, % at 1 µM | purified M. tuberculosis FBA, fluorescence read-out; in the data active means inhibition above about 27%;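 further: 0% = vehicle and 100% = reference inhibitor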
Target sequence (P9WQA3 whole entry, looked up): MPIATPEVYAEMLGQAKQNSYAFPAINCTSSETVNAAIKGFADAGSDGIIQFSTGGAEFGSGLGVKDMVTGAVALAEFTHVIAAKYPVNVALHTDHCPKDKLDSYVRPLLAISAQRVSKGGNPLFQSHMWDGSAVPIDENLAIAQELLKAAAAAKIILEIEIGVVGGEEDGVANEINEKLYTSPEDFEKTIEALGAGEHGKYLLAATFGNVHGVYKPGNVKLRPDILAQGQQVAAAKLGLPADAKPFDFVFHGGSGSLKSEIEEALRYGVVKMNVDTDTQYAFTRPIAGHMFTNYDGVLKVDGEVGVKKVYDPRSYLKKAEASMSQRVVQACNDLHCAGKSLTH
RecA intein inh = inhibitors of M. tuberculosis RecA intein splicing | 290,000 tested, 0.75% active | P9WHJ3 | inhibition, % (test concentration not listed) | AID 2221 | cell-free RecA intein splicing, fluorescence; in the data active means inhibition above about 30%;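 further: 0% = vehicle wells and 100% = reference inhibitor control wells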
Active calls of the source: *; ? = inconclusive; · = no result given; + = active, no number. A selection: hits, their analogues and other compounds. The true share with any hit is near 4%.

SMILES	GDH-TPI counter	Rv3671c protease	UGM FP inh	Mtb bLac sens	FBA Mtb inh	RecA intein inh
CCn1c(NC(=O)c2cccs2)nc2ccccc21	35.6*	7.3	-1.6	100.0	0.6	0.9
COC(=O)c1sc(-c2ccc(Cl)cc2)cc1NC(=O)c1ccccc1C(=O)O	31.7*	0.7	1.3	-3.9	1.8	3.6
Cc1ccc(-c2cc(-c3ccc(F)cc3)nc(N)c2C#N)o1	7.5	-0.9	4.0	33.4	154.6*	-3.2
CCCC(C)Sc1nc2c([nH]1)c(=S)n(C)c(=O)n2C (stereo unspecified)	35.3*	·	·	·	-1.5	·
CC(C)c1[nH]nc2c1C(Cc1ccccc1)C(C#N)=C(N)O2 (stereo unspecified)	11.0	-1.4	-0.3	5.1	2.2	53.0*
Cc1csc2ncc(C(=O)Nc3ccccc3F)c(=O)n12	30.8*	-1.5	0.2	-5.8	-1.7	2.0
COc1ccc(/C=C/C(=O)O/N=C(\N)c2ccccc2)cc1OC	39.6*	-6.3	0.3	4.6	6.0	3.9
O=C(CSc1nc2ccccc2o1)N/N=C/c1ccc(O)c(O)c1	54.4*	3.2	0.2	9.8	2.9	-6.6
NC(=O)c1c(NC(=O)C2COc3ccccc3O2)sc2c1CCN(Cc1ccccc1)C2 (stereo unspecified)	26.8	-3.4	19.3*	15.3	6.3	-25.6
C=CCc1cc(/C=C2/NC(=O)N(CC(=O)OC)C2=O)cc(OC)c1O	32.1*	-11.9	4.3	-5.0	0.5	-7.2
COc1ccc(S(=O)(=O)N2CCOCC2)cc1NC(=O)C1CCN(S(=O)(=O)c2ccc(Cl)cc2)CC1	4.9	·	·	·	1.8	·
O=C(CSc1nc(=O)[nH]c2c1CCCC2)Nc1cc(C(F)(F)F)cc(C(F)(F)F)c1	-4.2	5.8	1.8	-4.2	0.0	4.8
COCCCNC(=S)N/N=C/c1ccc(N(C)C)cc1	14.8	8.0	-2.9	0.4	48.1*	-7.5
COc1ccc(CNCc2ccncc2)c(OC)c1	-5.5	-9.8	4.4	-2.7	3.1	-2.4
CC(=O)c1ccc(N2CCN(S(=O)(=O)c3cn(C)cn3)CC2)cc1	37.4*	-5.4	0.4	1.3	3.5	-1.3
C[C@@H]1CN([C@@H](C)CO)C(=O)CCCn2nncc2CO[C@H]1CN(C)S(C)(=O)=O	5.2	·	·	·	2.4	·
COCC(=O)Nc1ccc2c(c1)OCC(=O)N2Cc1ccccc1F	8.1	1.5	0.1	3.2	0.7	-0.2
O=C(NCCN1CCOCC1)c1cc(-c2ccccc2)nc2ccccc12	11.5	·	·	·	0.4	·
N#Cc1c(-c2ccncc2)cc(-c2ccc(F)cc2)nc1N	17.1	-1.7	-0.5	?	125.4*	-9.0
Cc1nnc(NC(=O)c2oc3c(ccc4ccccc43)c2C)s1	32.2*	-17.7	0.9	1.5	14.7	0.4
CCN1C(=O)S/C(=C/c2ccsc2)C1=O	38.8*	-4.9	-2.4	5.2	-1.7	-0.9
C=CCn1c2ccccc2c(=O)c2cc(C#Cc3ccccn3)ccc21	4.3	-57.6	1.0	37.3	+	·
Cc1c(C)n(C)c2ccc(C(=O)NCCCN3CCN(c4ccc(F)cc4)CC3)cc12	10.3	-2.1	5.4	13.9	-0.7	-1.2
Cc1ccc(C(=O)N(C)CCOc2ccccc2)cc1S(=O)(=O)N1CCCCC1	-7.6	7.6	1.7	-6.8	-3.3	·
Cc1ccc(NC(=O)/C=C/c2ccco2)nc1	32.1*	3.0	-2.0	1.6	0.3	-3.4
SMILES	GDH-TPI counter	Rv3671c protease	UGM FP inh	Mtb bLac sens	FBA Mtb inh	RecA intein inh
O=C(CSc1nnc(-c2ccccc2Cl)o1)Oc1ccc(Br)cc1	4.4	6.1	1.6	-13.2	-1.9	61.1*
CCOC(=O)/C(C#N)=C/c1c(N2CCN(CC)CC2)nc2c(C)cccn2c1=O	10.2	-3.2	-3.1	11.4	3.3	-28.1
FC(F)(F)c1cnc(Sc2nc3nccc(-c4ccc(Cl)cc4)n3n2)c(Cl)c1	-4.2	-3.6	2.1	0.1	2.3	6.1
O=C(O)c1cccc(Cn2c(Cl)c(/C=N/NC(=O)c3ccccc3O)sc2=O)c1	53.6*	-1.4	0.9	-1.9	4.7	14.3
O=C(CSc1nnc(NC(=O)C2CC2)s1)Nc1ccc(F)cc1F	-8.6	-1.6	-1.2	-11.1	-0.3	-1.0
CS(=O)(=O)c1ccc(-c2cn3cc(C(=O)O)ccc3n2)cc1	2.5	-1.1	2.9	-1.4	114.1*	-0.5
Cc1cc(OCC(=O)Nc2ccc(Br)cc2)cc2c1C(=O)CC(C)(C)O2	-3.7	-31.8	1.5	33.5	0.6	0.8
COC(=O)c1c(-c2ccc(OC)cc2)oc2ccccc12	17.6	-15.9	0.9	24.6	134.3*	11.4
O=C(N/N=C/c1c(O)n(CCC2=CCCCC2)c(=O)[nH]c1=O)c1ccccc1	34.0*	17.7	2.9	9.5	8.6	6.0
CC(C)c1ccc(/C=N/Nc2ccc(C(=O)O)cc2)cc1	31.0*	3.3	3.8	12.1	-1.4	-0.8
COCCN(C(=O)COC(=O)CCOc1ccccc1)c1c(N)n(Cc2ccccc2)c(=O)[nH]c1=O	7.3	-4.3	-3.0	-4.1	-1.6	0.0
COc1cc(C(=O)NS(=O)(=O)c2ccccc2C)ccc1Cc1cn(C)c2ccc(NC(=O)OC3CCCC3)cc12	·	-69.5	-1.6	3.6	·	37.8*
Cc1cc(=O)oc(C)c1C(=O)NCCCN1CCN(c2ccc(F)cc2)CC1	39.6*	4.3	-4.3	-11.3	-1.8	0.5
C(=N\N1CCOCC1)/c1cn(-c2ccccc2)nc1-c1ccccc1	2.5	1.7	2.0	3.4	0.3	-0.9
C[C@@H]1CN([C@@H](C)CO)C(=O)CCCn2nncc2CO[C@H]1CN(C)Cc1cccc2c1OCCCO2	-6.2	·	·	·	-4.1	·
O=c1c(O[C@@H]2O[C@H](CO)[C@@H](O)[C@H](O)[C@H]2O)c(-c2ccc(O)cc2)oc2cc(O)cc(O)c12	37.2*	2.5	2.7	-0.7	3.6	·
CCCCOc1ccc(C(=O)NCCOc2cccc(OC)c2)cc1	-8.6	-4.8	2.7	9.1	1.9	4.8
Cc1ccc(/C(O)=C2/C(=O)C(=O)N(CCN3CCOCC3)C2c2cccnc2)cc1 (stereo unspecified)	33.0*	-8.3	-3.9	9.4	-1.4	-3.3
Cc1cc(-c2csc3nc[nH]c(=S)c23)cc(C)c1C	40.2*	5.0	-0.2	81.5	2.8	4.0
CN1CCC(N(C)C(=O)c2ccc(Cl)c(S(=O)(=O)N(C)c3ccc(Cl)cc3)c2)CC1	-2.2	2.9	1.4	6.3	-2.4	·
CCCn1nc(C(=O)Oc2ccc3c(C)cc(=O)oc3c2)c2ccccc2c1=O	6.2	-0.2	0.3	-2.5	+	-4.8

Screens as filed in PubChem.
